Test [1] is described as follows: reduced mouse 2C T cell binding to pMHC/ICAM-1 vesicles – MLPCN validation set, flow cytometry, LFA-1/ICAM-1 modulator project, pilot screen (AID 2523;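 active = response below a set limit, under 55% cells CD8-positive and vesicle-bound, and CD8 cells' 90th-percentile brightness under 279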;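 as to vesicle binding response: mean PE anti-B7-1 fluorescence of CD8+ cells relative to row control; 100% = QL9-loaded vesicles with DMSO vehicle in the same plate row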). To be noted: 2C mouse CD8+ T cells, at 7 µM, stronger effect = lower value; double positive events: measured here: CD8+/vesicle+ event percentage. For orientation: Flow cytometry measures light scatter and fluorescence of single cells or particles in a stream.

The target in test [2] is Integrin beta-1 (Homo sapiens) + Integrin alpha-4 (Homo sapiens) (UniProt P13612+P05556). As to the kind of experiment: alpha4beta1 integrin LIBS antibody binding reduction – U937 cells, HUTS-21 mAb, flow cytometry, validation set, VLA-4 allosteric modulator project, pilot screen (AID 2674;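 active = inhibition above 50%, about 3 SD of the validation set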;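 also: antibody binding induced by the VLA-4 ligand LDV present at three times its Kd; 0% = LDV ligand with antibody and no compound and 100% = antibody without LDV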). To be noted: HUTS-21 LIBS mAb binding, at 6.7 µM, stronger effect = higher value, binding induced by LDV ligand.

Test [3] is described as follows: calorie-restriction mimetic ROS inhibitors, yeast – validation compound set, pilot screen (AID 2706;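 active = superoxide response below 65% of plate, a cut near 3 SD across the whole screen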;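 also: yeast exposed to compound for one week at 30 degrees C before staining; 100% = mean of all compound wells on the same plate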). The conditions noted are these: S. cerevisiae aging, superoxide DHE fluorescence; at 10 µM, stronger effect = lower value.
Test [4] concerns the target Beta-adrenergic receptor kinase 1 (Homo sapiens) (UniProt P25098). The experiment in a line: GRK2 binders displacing RNA aptamer, biochemical, validation, human GRK2, bead flow cytometry (AID 488806;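 active = aptamer binding inhibition above 30%, about 3 SD of noise from non-fluorescent compounds; inactive = inhibition at or below 30%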). To be noted: bead-bound GRK2, FAM-aptamer displacement, at 10 µM, stronger effect = higher value.
For test [5], the target named is Beta-2 adrenergic receptor (Homo sapiens) (UniProt P07550). As to the kind of experiment: agonist-induced loss of surface beta2AR – cell-based, FAP fluorogen, flow cytometry, validation set, pilot screen (AID 504459).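 Also: agonist-driven loss of surface beta2AR via internalization measured by FAP dye flow cytometry.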 To be noted: Am2.2-beta2AR cells, at 10 µM, stronger effect = higher value.
The target of test [6] is AP-2 complex subunit beta (Homo sapiens) (UniProt P63010). The experiment in a line: beta-arrestin/AP2 interaction blockers – biochemical, validation set, GST-AP2 beads, flow cytometry, pilot screen (AID 504541;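 active = inhibition above 54%, about 3 SD of non-fluorescent compounds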;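 also: AP2 carries R879A mutation and is captured from E. coli lysate; bead-bound FITC arrestin peptide fluorescence measuring arrestin peptide binding to AP2; 0% = DMSO wells and 100% = excess unlabeled arrestin peptide control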). To be noted: FITC arrestin peptide, at 10 µM, stronger effect = higher value, AP2 beta2 appendage fragment, R879A mutant.
Test [7] is described as follows: cytosolic pH regulators acting via V-ATPase – S. cerevisiae, pHLuorin, HTS validation (AID 504600; in the data active = response above about 15%;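 also: plate controls were DMSO for no effect and reference compound for full effect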). The conditions noted are these: V-ATPase proton transport, at 10 µM, stronger effect = higher value.
For test [8], the system named is anti-desmoglein-3 scFv antibody binding to human DSG3. As to the kind of experiment: blockers of pathogenic pemphigus antibody–desmoglein-3 binding – biochemical, validation compound set, bead-based, flow cytometry, pilot screen (AID 588368;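 active = binding below the plate cutoff, the plate median minus 3 SD, with a reading above zero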;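 also: signal is the median channel fluorescence of bead-bound GFP antibody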). To be noted: Protein G beads, DSG3-Fc, scFv-GFP binding, at 10 µM, stronger effect = lower value.
The nature of test [9]: Nile Red efflux blockade in pump-expressing yeast – validation compound set, multiplex, phenotypic, pilot screen (AID 588506;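 active = efflux inhibition above 0.42, the validation set average plus 4 SD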;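 also: Nile Red retained in cells so higher fluorescence means more efflux inhibition; 0 = negative control wells and 1 = enniatin B 25 µM full block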). The conditions noted are these: S. cerevisiae pump-expressing triplex, Nile Red efflux flow cytometry; at 10 µM; stronger effect = higher value; the pumps come from Candida albicans.
In test [10] the target is ATP-binding cassette sub-family B member 6 (Homo sapiens) (UniProt Q9NP58). As to the kind of experiment: blockers of ABCB6-driven porphyrin uptake – K562-ABCB6 cells, flow cytometry, validation set, pilot screen (AID 588550;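 active = inhibition above the screen-wide mean plus 3 SD, about 51%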;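 also: 0% = DMSO wells and 100% = benzethonium chloride 70 µM positive control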). The conditions noted are these: K562-ABCB6 porphyrin accumulation, 1 h, at 10 µM, stronger effect = higher value.
Test [11] can be described thus: AML differentiation inducers, ER-HoxA9 marrow cells – cell-based, GFP/MAC1 double positive, flow cytometry, validation set, primary screen (AID 588685;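 active = differentiation response of at least 50%, scaled between solvent and reference control, from cells with both markers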;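 also: compound exposure lasts four days before antibody staining and flow analysis; 0% = DMSO wells and 100% = 5 µM fulvestrant positive control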). To be noted: stronger effect = higher value, normalized: vehicle 0, fulvestrant 100.

In general, inhibition refers to the change of the read-out against control, counted positive when it falls.

The structures appear in SMILES notation. Active and inactive are the calls of the source.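 The calls were made as follows, unless noted: active = percent response above 42, roughly 3 SD of non-fluorescent test compounds; inactive = the rest.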

Sequence of ATP-binding cassette sub-family B member 6 (Homo sapiens) (Q9NP58 whole entry, looked up): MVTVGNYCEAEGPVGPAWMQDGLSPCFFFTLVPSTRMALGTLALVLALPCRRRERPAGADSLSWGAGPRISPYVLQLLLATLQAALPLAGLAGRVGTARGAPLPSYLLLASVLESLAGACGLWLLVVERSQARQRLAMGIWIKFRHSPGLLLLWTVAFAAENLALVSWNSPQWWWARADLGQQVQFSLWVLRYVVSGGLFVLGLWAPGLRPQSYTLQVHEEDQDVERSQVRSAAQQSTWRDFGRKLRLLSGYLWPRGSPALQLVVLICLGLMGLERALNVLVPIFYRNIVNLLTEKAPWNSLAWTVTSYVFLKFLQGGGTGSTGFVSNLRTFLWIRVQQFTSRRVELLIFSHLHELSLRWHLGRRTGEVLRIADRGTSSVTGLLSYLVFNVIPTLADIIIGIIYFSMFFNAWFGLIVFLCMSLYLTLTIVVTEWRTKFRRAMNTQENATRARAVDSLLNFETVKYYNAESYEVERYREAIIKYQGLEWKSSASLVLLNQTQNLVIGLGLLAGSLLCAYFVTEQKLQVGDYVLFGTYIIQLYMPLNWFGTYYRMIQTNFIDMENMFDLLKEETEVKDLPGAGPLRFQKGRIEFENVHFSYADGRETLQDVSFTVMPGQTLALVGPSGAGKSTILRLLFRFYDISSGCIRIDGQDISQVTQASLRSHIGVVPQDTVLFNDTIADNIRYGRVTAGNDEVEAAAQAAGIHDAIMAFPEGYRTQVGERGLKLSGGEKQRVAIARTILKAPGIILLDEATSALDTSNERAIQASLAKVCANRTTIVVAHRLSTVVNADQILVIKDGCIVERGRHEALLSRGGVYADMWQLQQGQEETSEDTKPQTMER
Sequence of Beta-2 adrenergic receptor (Homo sapiens) (P07550 whole entry, looked up): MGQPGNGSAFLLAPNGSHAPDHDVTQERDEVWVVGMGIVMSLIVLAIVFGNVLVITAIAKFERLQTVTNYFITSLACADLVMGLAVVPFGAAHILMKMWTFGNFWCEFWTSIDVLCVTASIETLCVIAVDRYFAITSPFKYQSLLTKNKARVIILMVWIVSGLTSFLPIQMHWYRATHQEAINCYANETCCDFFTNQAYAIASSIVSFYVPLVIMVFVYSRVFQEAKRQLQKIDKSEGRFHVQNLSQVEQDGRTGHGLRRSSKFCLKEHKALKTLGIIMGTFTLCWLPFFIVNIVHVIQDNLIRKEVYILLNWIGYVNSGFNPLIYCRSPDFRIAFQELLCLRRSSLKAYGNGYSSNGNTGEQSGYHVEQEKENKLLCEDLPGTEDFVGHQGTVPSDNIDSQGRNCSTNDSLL
Sequence of Integrin beta-1 (Homo sapiens) + Integrin alpha-4 (Homo sapiens) (P05556 whole entry, looked up): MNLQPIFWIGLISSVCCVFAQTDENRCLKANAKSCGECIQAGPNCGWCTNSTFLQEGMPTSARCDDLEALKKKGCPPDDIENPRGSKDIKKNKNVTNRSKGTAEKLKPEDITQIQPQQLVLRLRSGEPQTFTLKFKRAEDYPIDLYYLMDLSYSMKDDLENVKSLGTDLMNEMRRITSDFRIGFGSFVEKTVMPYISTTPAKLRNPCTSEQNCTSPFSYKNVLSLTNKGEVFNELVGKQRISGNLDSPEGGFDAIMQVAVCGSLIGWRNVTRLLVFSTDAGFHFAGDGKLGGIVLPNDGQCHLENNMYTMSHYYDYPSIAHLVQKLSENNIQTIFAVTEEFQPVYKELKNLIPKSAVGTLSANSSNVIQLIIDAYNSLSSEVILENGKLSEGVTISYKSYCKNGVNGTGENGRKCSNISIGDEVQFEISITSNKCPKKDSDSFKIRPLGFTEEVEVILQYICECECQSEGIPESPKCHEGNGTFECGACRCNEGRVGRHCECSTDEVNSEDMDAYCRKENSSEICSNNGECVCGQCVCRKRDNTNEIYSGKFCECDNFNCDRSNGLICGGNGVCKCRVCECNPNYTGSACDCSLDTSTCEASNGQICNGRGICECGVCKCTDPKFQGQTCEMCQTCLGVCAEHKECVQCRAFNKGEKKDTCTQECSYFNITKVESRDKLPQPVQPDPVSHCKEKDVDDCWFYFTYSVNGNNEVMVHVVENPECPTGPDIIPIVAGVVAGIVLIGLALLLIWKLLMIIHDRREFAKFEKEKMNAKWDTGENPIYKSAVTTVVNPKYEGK
Sequence of Integrin beta-1 (Homo sapiens) + Integrin alpha-4 (Homo sapiens) (P13612 whole entry, looked up): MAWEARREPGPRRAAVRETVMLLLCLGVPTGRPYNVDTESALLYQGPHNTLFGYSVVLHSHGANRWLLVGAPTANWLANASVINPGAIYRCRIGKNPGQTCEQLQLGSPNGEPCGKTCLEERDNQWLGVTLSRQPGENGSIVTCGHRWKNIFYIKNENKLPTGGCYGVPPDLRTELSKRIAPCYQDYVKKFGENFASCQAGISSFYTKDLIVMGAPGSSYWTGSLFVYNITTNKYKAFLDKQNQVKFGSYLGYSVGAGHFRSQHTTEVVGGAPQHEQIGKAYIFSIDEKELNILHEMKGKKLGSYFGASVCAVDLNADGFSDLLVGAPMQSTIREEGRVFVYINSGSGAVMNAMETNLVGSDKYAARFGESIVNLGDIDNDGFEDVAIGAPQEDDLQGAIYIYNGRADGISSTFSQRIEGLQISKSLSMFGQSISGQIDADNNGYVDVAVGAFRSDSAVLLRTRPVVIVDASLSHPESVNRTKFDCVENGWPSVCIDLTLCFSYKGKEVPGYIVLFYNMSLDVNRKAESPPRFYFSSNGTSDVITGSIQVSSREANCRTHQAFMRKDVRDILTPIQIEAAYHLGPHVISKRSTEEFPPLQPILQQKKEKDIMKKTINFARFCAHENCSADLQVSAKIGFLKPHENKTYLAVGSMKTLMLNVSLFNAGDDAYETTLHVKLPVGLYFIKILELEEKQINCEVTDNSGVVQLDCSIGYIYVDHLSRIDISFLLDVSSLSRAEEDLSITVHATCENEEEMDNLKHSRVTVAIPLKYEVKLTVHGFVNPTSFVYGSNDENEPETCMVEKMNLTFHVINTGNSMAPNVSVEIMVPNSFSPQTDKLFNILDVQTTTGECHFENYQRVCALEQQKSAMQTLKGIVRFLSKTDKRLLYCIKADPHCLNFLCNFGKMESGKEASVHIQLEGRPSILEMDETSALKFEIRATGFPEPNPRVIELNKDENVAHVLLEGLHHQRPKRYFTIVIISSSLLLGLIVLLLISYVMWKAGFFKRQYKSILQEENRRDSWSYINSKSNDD
Sequence of Beta-adrenergic receptor kinase 1 (Homo sapiens) (P25098 whole entry, looked up): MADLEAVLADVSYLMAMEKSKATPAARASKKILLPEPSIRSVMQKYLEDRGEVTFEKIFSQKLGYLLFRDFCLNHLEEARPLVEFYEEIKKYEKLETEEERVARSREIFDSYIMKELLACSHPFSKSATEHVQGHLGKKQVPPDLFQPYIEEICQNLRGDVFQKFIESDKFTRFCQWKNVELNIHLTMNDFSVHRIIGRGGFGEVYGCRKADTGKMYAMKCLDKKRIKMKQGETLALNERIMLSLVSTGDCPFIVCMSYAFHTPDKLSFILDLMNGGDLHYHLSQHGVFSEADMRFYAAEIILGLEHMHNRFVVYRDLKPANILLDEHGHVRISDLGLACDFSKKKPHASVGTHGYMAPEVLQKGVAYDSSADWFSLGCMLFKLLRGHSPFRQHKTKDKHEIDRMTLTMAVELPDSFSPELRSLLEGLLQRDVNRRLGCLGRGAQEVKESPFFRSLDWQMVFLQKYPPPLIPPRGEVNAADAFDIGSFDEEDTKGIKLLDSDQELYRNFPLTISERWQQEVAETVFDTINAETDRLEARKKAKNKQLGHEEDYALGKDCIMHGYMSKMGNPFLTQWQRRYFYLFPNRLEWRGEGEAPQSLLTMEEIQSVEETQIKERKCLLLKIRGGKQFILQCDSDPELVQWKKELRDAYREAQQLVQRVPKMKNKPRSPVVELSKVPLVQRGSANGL
Sequence of AP-2 complex subunit beta (Homo sapiens) (P63010 whole entry, looked up, the tested form may be a part, one chain of several): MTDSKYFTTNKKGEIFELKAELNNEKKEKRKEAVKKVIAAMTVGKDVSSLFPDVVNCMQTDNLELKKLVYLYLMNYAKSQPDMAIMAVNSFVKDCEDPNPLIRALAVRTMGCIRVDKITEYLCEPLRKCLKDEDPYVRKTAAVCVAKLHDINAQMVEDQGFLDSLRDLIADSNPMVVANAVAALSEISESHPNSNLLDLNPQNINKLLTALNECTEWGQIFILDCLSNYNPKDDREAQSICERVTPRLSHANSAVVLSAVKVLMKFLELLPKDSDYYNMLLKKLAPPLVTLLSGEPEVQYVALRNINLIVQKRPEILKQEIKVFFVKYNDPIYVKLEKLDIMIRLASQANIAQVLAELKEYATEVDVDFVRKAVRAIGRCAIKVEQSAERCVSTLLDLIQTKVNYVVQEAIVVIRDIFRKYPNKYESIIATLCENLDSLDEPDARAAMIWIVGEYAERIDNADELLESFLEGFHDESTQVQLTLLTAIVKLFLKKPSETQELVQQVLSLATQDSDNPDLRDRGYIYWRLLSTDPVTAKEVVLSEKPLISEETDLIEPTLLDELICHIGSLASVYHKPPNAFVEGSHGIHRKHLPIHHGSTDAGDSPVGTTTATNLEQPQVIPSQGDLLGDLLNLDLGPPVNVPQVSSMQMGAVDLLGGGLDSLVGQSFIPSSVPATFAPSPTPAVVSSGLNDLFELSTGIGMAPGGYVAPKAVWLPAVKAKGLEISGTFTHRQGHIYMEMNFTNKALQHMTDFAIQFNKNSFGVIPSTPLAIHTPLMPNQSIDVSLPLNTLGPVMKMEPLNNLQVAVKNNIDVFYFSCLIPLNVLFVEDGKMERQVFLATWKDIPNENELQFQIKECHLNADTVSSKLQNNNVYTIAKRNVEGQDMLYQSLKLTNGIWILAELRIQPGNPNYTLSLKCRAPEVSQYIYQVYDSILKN

On to `COc1ccccc1C(=O)N=C1NC(=O)CC2C(=O)NCCN12` (stereo unspecified), for which, in test [1], the double positive events turned out to be 63.2%. Also, the vesicle binding response in [1] is 245% (inactive). Further, the inhibition in test [2] was 6.4% (inactive); in test [6], 0.24% (inactive); in test [10], 9% (inactive). Also, the superoxide response (% of plate) in test [3] was 100% (inactive). The aptamer binding inhibition in [4] is 0% (inactive). For the same compound, the response in [5] was -0.52% (inactive); in test [7], -0.05% (inactive). The binding (% of control) in test [8] was 103% (inactive). In [9], the efflux inhibition (fraction of control) was 0.08 (inactive). Besides, in test [11], the differentiation response is -8.8% (inactive).

In test [1], `C/C(NC(=O)c1cccs1)=C1\C(=O)C[C@@H]2[C@H]1C2(C)C` had a double positive events of 56.1%. Besides, in test [1], the vesicle binding response is 193% (inactive). In addition, the inhibition in [2] was 0.59% (inactive); in test [6], -13% (inactive); in test [10], 9% (inactive). The superoxide response (% of plate) in [3] was 102% (inactive). In test [4], the aptamer binding inhibition is -8% (inactive). In addition, the response was -39.8% (inactive) in test [5] and -6.85% (inactive) in test [7]. In [8], the binding (% of control) is 105% (inactive). Further, the efflux inhibition (fraction of control) in test [9] is -0.04 (inactive). The differentiation response in test [11] was -11.9% (inactive).

In turn, `CCOC(=O)/C=C1\NC(C)(C)Cc2cc(OC)c(OC)cc21` displayed a double positive events in test [1] of 59.2%. In addition, in test [1], the vesicle binding response was 271% (inactive). Moreover, the inhibition in test [2] is 5.03% (inactive); in [6] it was -4.08% (inactive); in [10] it was 7% (inactive). The superoxide response (% of plate) in test [3] was 102% (inactive). Also, in [4], the aptamer binding inhibition is 4% (inactive). The response in test [5] is 9.33% (inactive); in [7], -1.95% (inactive). Moreover, the binding (% of control) in test [8] is 101% (inactive). Further, the efflux inhibition (fraction of control) in test [9] is 0.08 (inactive). The differentiation response in [11] is 31.2% (inactive).

In the case of `CCc1cccc2c1NC1(CCCC1)CC2C` (stereo unspecified), the double positive events in test [1] turned out to be 58.5%. Besides, in test [1], the vesicle binding response is 185% (inactive). The figures for the inhibition in test [2], in test [6] and in test [10] were -16.8% (inactive), -1.05% (inactive) and -41% (inactive), respectively. Moreover, the superoxide response (% of plate) in test [3] is 96.3% (inactive). In addition, in test [4], the aptamer binding inhibition was 4% (inactive). Further, the response was 45.9% (active) in test [5] and 1.08% (inactive) in test [7]. Moreover, the binding (% of control) in test [8] was 97.6% (inactive). Also, the efflux inhibition (fraction of control) in test [9] is -0.06 (inactive). For the same compound, the differentiation response in [11] was 10.4% (inactive).

`Cc1ccc2c(CN3CCN(Cc4ccc5c(c4)OCO5)CC3)cc(=O)oc2c1C`: the double positive events in [1] came out at 58.4%. Further, the vesicle binding response in test [1] was 88.4% (inactive). Moreover, the inhibition in [2] is -7.79% (inactive); in [6], 4.85% (inactive); in test [10] it was -11% (inactive). In addition, in test [3], the superoxide response (% of plate) was 87.4% (inactive). The aptamer binding inhibition in test [4] is -2% (inactive). In addition, the response in test [5] was -2.16% (inactive); in [7], -2.29% (inactive). Moreover, the binding (% of control) in test [8] is 106% (inactive). In addition, the efflux inhibition (fraction of control) in test [9] was -0.28 (inactive). For the same compound, the differentiation response in test [11] is -6.03% (inactive).

The compound `CNCCc1ccccn1` had a double positive events in test [1] of 60%. Also, the vesicle binding response in test [1] was 212% (inactive). Moreover, the inhibition in test [2] was 15.1% (inactive); in [6], -12.3% (inactive); in test [10] it was 1% (inactive). For the same compound, in test [3], the superoxide response (% of plate) is 122% (inactive). The aptamer binding inhibition in [4] is -6% (inactive). For the same compound, the results for the response in test [5] and in test [7] were -19.8% (inactive) and -10.1% (inactive), respectively. For the same compound, the binding (% of control) in test [8] is 100% (inactive). Besides, in [9], the efflux inhibition (fraction of control) is 0 (inactive). The differentiation response in test [11] is 2.89% (inactive).

`CC[N+](C)(C)Cc1ccccc1Br`: in test [1], the double positive events stood at 63.8%. For the same compound, the vesicle binding response in [1] was 185% (inactive). The figures for the inhibition in [2], in test [6] and in [10] were 8.25% (inactive), -11.2% (inactive) and 2% (inactive), respectively. In addition, the superoxide response (% of plate) in [3] is 96.2% (inactive). Further, the aptamer binding inhibition in test [4] was 4% (inactive). Besides, the response in [5] was -19.8% (inactive); in test [7], -30.5% (inactive). For the same compound, the binding (% of control) in test [8] was 102% (inactive). Also, the efflux inhibition (fraction of control) in [9] is 0 (inactive). In addition, the differentiation response in test [11] was -11.9% (inactive).

`O=C(c1cc2cc(Br)ccc2o1)N1CCCCC1` displayed a double positive events in test [1] of 63.8%. For the same compound, in test [1], the vesicle binding response is 320% (inactive). The inhibition in [2] is 10.5% (inactive); in test [6] it was -1.81% (inactive); in test [10] it was 6% (inactive). Also, the superoxide response (% of plate) in test [3] is 86.2% (inactive). The aptamer binding inhibition in test [4] was -4% (inactive). Moreover, the response is -13.7% (inactive) in test [5] and -0.39% (inactive) in test [7]. For the same compound, the binding (% of control) in [8] is 73.3% (active). Moreover, in test [9], the efflux inhibition (fraction of control) was 0.05 (inactive). In addition, the differentiation response in test [11] is 4% (inactive).

For the compound `OC(CCCN1CCCCC1)(c1ccccc1)c1ccccc1`, the double positive events in test [1] came to 62.8%. Moreover, the vesicle binding response in test [1] was 250% (inactive). Also, the inhibition in test [2] was 19.1% (inactive); in test [6], -8.31% (inactive); in test [10] it was 4% (inactive). In test [3], the superoxide response (% of plate) is 104% (inactive). Also, the aptamer binding inhibition in test [4] was -3% (inactive). Besides, the response in test [5] is -0.72% (inactive); in [7], 2.56% (inactive). In addition, the binding (% of control) in test [8] is 108% (inactive). The efflux inhibition (fraction of control) in test [9] was 0.34 (inactive). Also, the differentiation response in test [11] was -2.46% (inactive).

`NC(=O)N1c2ccccc2C=Cc2ccccc21` displayed a double positive events in test [1] of 56%. Moreover, the vesicle binding response in [1] is 120% (inactive). Moreover, the inhibition was 5.61% (inactive) in test [2], 1.72% (inactive) in test [6] and 11% (inactive) in test [10]. Further, the superoxide response (% of plate) in test [3] was 112% (inactive). Moreover, the aptamer binding inhibition in test [4] was 3% (inactive). For the same compound, the results for the response in [5] and in [7] were 13.8% (inactive) and -12.4% (inactive), respectively. The binding (% of control) in test [8] is 98.5% (inactive). Moreover, the efflux inhibition (fraction of control) in [9] is -0.07 (inactive). Besides, the differentiation response in [11] was -3.11% (inactive).

In turn, `O=C(/C=C/c1ccc2c(c1)OCO2)c1ccccn1` displayed a double positive events in test [1] of 60.4%. Moreover, the vesicle binding response in test [1] is 181% (inactive). For the same compound, the inhibition in [2] was 4.84% (inactive); in [6], -13% (inactive); in test [10], -8% (inactive). Besides, the superoxide response (% of plate) in test [3] was 89.8% (inactive). Also, the aptamer binding inhibition in test [4] is 1% (inactive). The values for the response in test [5] and in test [7] were -23.4% (inactive) and -4.66% (inactive), respectively. Also, in test [8], the binding (% of control) is 102% (inactive). In addition, the efflux inhibition (fraction of control) in test [9] is 0 (inactive). In test [11], the differentiation response is -5.97% (inactive).

As to `Cn1c2ccc(CC(=O)O)cc2c2cc(CC(=O)O)ccc21`, the double positive events in test [1] turned out to be 61.4%. In addition, the vesicle binding response in test [1] was 244% (inactive). In addition, the inhibition in test [2] was 10.5% (inactive); in test [6], 2.08% (inactive); in test [10] it was 6% (inactive). Also, the superoxide response (% of plate) in test [3] was 92.3% (inactive). Besides, the aptamer binding inhibition in [4] is 3% (inactive). Besides, the response is -8.9% (inactive) in test [5] and 1.83% (inactive) in test [7]. Besides, the binding (% of control) in [8] was 101% (inactive). Besides, in test [9], the efflux inhibition (fraction of control) is -0.21 (inactive). Also, in [11], the differentiation response is 8.8% (inactive).

As for `Cc1ccc(C(=O)N2CC3(C(C)C)CN(C(=O)c4ccc(C)cc4)CC(C(C)C)(C2)C3=O)cc1`, the double positive events in test [1] is 59.7%. Further, the vesicle binding response in [1] is 224% (inactive). Also, the inhibition is -30.5% (inactive) in test [2], 14.1% (inactive) in test [6] and 5% (inactive) in test [10]. Also, in [3], the superoxide response (% of plate) was 97.1% (inactive). Moreover, the aptamer binding inhibition in test [4] is 3% (inactive). In addition, the response in test [5] was 24.4% (inactive); in test [7], -0.93% (inactive). The binding (% of control) in test [8] was 99.1% (inactive). In addition, the efflux inhibition (fraction of control) in test [9] is 0.76 (active). Moreover, the differentiation response in test [11] is 7.2% (inactive).

Source of the values: PubChem BioAssay.
